The panel holds about 79,000 compounds, 15% with a hit somewhere; the sample as a whole holds those more often. A number with no mark means an inactive call. The source made the active and inactive calls. No stated cut-off is given here; in the data, active means growth inhibition above about 70%; inactive means the rest.
Legend:
[1] = NCI Yeast Anticancer Drug Screen. Data for the rad50 strain (AID 155);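 further: 0% = growth of vehicle-only cultures of the same strain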; conditions: S. cerevisiae rad50 strain growth inhibition; at 50.0 µM; hits give high values
Method in brief: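 DNA repair mutant yeast, compound exposure, growth read-out; inhibition is taken relative to vehicle.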

[2] = NCI Yeast Anticancer Drug Screen. Data for the mec2-1 strain (AID 157); conditions: S. cerevisiae mec2-1 strain, at 50.0 µM, hits give high values
Method in brief: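 mec2-1 yeast strain, carrying an alteration in DNA damage repair or cell cycle control, was exposed to compounds; growth inhibition was measured relative to vehicle-treated controls.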

[3] = NCI Yeast Anticancer Drug Screen. Data for the sgs1 mgt1 strain (AID 161);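 further: 0% = growth of cultures given vehicle only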; conditions: S. cerevisiae sgs1 mgt1 strain, at 50.0 µM, hits give high values
Method in brief: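 Percent growth inhibition was derived by comparing compound-exposed mutant yeast with vehicle-exposed cultures. The strain carries alterations in DNA damage repair.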

[4] = NCI Yeast Anticancer Drug Screen. Data for the cln2 rad14 strain (AID 165);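 further: 0% = growth equal to vehicle treated cultures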; conditions: S. cerevisiae cln2 rad14 strain, at 50.0 µM, hits give high values
Method in brief: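 Yeast carrying cln2 and rad14 alterations (cell cycle control and DNA damage repair) were exposed to compounds. Growth inhibition was measured against vehicle-treated controls.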

[5] = NCI Yeast Anticancer Drug Screen. Data for the bub3 strain (AID 167); conditions: S. cerevisiae bub3 mutant strain, at 50.0 µM, hits give high values
Method in brief: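 In this screen, a yeast mutant lacking normal mitotic checkpoint function is challenged with compound. Relative growth versus vehicle gives the inhibition value.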

[6] = NCI Yeast Anticancer Drug Screen. Data for the mlh1 rad18 strain (AID 175); conditions: S. cerevisiae mlh1 rad18 strain growth inhibition; at 50.0 µM; hits give high values
Method in brief: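 Growth inhibition of the yeast strain was measured after compound exposure and expressed relative to vehicle-treated controls. The strain carries defined defects in DNA damage repair.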

Row | Structure (SMILES) | growth inhibition [1] | growth inhibition [2] | growth inhibition [3] | growth inhibition [4] | growth inhibition [5] | growth inhibition [6]
1 | O=C(O)Cc1cccc2c(=O)cc(Cc3ccccc3)oc12 | -13.8% | -16.6% | -11.5% | 6.6% | 20.1% | -15%
2 | O=c1cc(C=Nc2ccc(-c3csc(-c4ccccc4)n3)cc2)[nH]c(=S)[nH]1 | 97.2% (active) | 91.2% (active) | 97.7% (active) | 97.2% (active) | 96.5% (active) | 98% (active)
3 | O=C(NCCNCCO)N/N=C/c1ccc([N+](=O)[O-])cc1 | -8.75% | -7.35% | -1.4% | 36.6% | 0.3% | -3.65%
4 | Cc1ccc(NC(=O)Nc2cccc(C(F)(F)F)c2)cc1NC(=O)Nc1cccc(C(F)(F)F)c1 | 2.75% | 15% | 31.9% | 23.7% | -6.6% | 29.6%
5 | CCn1c(C)nc2ccccc21 | -12.7% | -6.55% | 2.5% | -0.5% | -16.1% | 1.5%
6 | c1ccc(C(c2ccccc2)[n+]2ccccc2)cc1 | 4.5% | -1.3% | -6.1% | -11.2% | -5.5% | -6.25%
7 | CSCCC(NC(=O)OCc1ccccc1)P(=O)(O)c1ccccc1 (configuration not stated) | -56% | -41.1% | -34% | 13.2% | 14.8% | -11%
8 | Nc1ccc(C(=O)O)cn1 | -20.4% | -11.1% | 29.6% | -34.5% | 9.95% | -0.45%
9 | CC(C)(C)CC(C)(C)NCc1ccc(Cl)cc1 | 78.6% (active) | 45% | 61.3% | 40.2% | 65.6% | 60.6%
10 | Cc1cc(-c2ccccc2)cc(C[n+]2ccccc2)[n+]1-c1ccccn1 | 12.8% | 6.2% | 9.2% | -3.8% | 2.2% | 18.9%
11 | CC(C)CCNCCCCCCl | 62.5% | 37.3% | 36.7% | 36.6% | 26.8% | 67.1%
12 | CSC(c1ccc(Oc2ccccc2)cc1)=[N+]1CCCCC1 | 47.2% | 13.2% | 49.4% | 23.2% | 53.5% | 23.7%
13 | Cn1c(=O)c2c(ncn2CCSS(=O)(=O)O)n(C)c1=O | -20.7% | -17.1% | 12.2% | -11.9% | -12% | -28.9%
14 | O=c1c(O)c(-c2ccccc2)oc2c(CP(=O)(O)O)cccc12 | 5.05% | -19.1% | -17.3% | -12.5% | -2.45% | -18%
15 | Oc1cccc(Oc2cccc(Oc3cccc(O)c3)c2)c1 | -14.4% | -14.2% | -4.3% | -8.65% | 8.35% | -7.85%
16 | CC(C)c1cccc2ccccc12 | 2.85% | 0.2% | -2.9% | -13.8% | -4.7% | 13.4%
17 | c1ccc(CNC2CC3CCC2C3)cc1 (configuration not stated) | -17.6% | -5.5% | -10.8% | -5.15% | -16.4% | -1.3%
18 | Cc1cc(Cl)ccc1NC(=O)/C(Cc1nc2ccc(C(=O)c3ccccc3)cc2[nH]c1=O)=N/NC(=O)c1ccncc1 | 21.9% | 17.1% | 1.45% | -33.7% | 4.7% | 16.1%
19 | Cn1ccnc1SC(=O)C(Cl)(c1ccccc1)c1ccccc1 | -13.2% | 5.85% | -0.8% | -18.4% | 0.35% | 5.45%
20 | Cn1c(=O)c2c(ncn2C2C(=O)NNC2=O)n(C)c1=O | -7.15% | -8.45% | -17.2% | 2.35% | 7.55% | 0.9%
21 | O=C(CNc1ccccc1)c1ccc(O)c(C(=O)O)c1 (tested in a mixture with another compound) | -8.5% | -12.3% | -11.3% | -5.35% | -0.7% | 0.95%

Row | Structure (SMILES) | growth inhibition [1] | growth inhibition [2] | growth inhibition [3] | growth inhibition [4] | growth inhibition [5] | growth inhibition [6]
22 | [N-]=[N+]=NS(=O)(=O)CCc1ccc(Cl)cc1 | 4.55% | -3.95% | -12.4% | -55% | -17.9% | 4.85%
23 | CCCCCOc1ccc2ccccc2c1 | -23.5% | -27.8% | -18.6% | -20.9% | 10.2% | 7.15%
24 | COC(=O)c1ccc(SCCC(=O)CO)cc1 | 19.4% | 15.9% | -4.6% | 5.35% | 13% | 23.9%
25 | C[N+]1(CC[N+]2(C)CCCC2c2cccnc2)CCCC1c1cccnc1 (configuration not stated) | 6.15% | -0.2% | -16.9% | -34.5% | 28% | 19.9%
26 | Cc1ccc(S(=O)(=O)ON/N=c2\ccn(C)c3ccccc23)cc1 | 38.1% | 12.6% | 19.1% | -4.85% | 8.05% | 16.6%
27 | CCSCC1C(=O)C23C(O)C1CCC2C12COC3(O)C(O)C1C(C)(C)CCC2O (configuration not stated) | 16.6% | 18.4% | 7.45% | 10.9% | 2.4% | 7.05%
28 | O=C(COc1ccc(Cl)cc1)NCCOC(=O)COc1ccc(Cl)cc1 | 37.5% | 20.4% | 12.2% | 18.2% | 21.3% | 52.3%
29 | CC(C)OC(=O)Oc1ccc(Cl)cc1Cl | 6.2% | -19.1% | 10.1% | -47.2% | -9.95% | 3.45%
30 | Cn1ccc2c3ccn(C)c3ccc21 | -15.8% | 9.4% | -5.25% | 56.7% | -19.9% | 23.1%
31 | O=C(O)C(Br)C(Br)C(=O)Nc1cccc(Cl)c1 (configuration not stated) | 0.5% | -47.2% | 21.2% | -27.8% | 5.75% | 20.2%
32 | CCCCC(CC)COC(=O)CCl (configuration not stated) | 21.1% | 10.7% | 8.3% | -14.8% | -1.6% | 21.8%
33 | c1ccc(-c2nsc3ccccc23)cc1 | 14.3% | -6.35% | -8.25% | -31.1% | -14.8% | 5.75%
34 | Cn1c(Nc2ccccc2)c([N+](=O)[O-])c(=O)n(C)c1=O | -11.8% | -7.35% | -5% | -18.2% | -2.15% | -27.6%
35 | O=[N+]([O-])c1cc(F)cc(F)c1Nc1ccccc1 | 2.85% | -11.4% | 2.2% | 3.1% | 0.5% | 17.6%
36 | O=C1CCC(C(=O)O)N1 (configuration not stated) | -9.2% | 4.7% | -20.9% | 1.15% | 7.7% | -7.8%
37 | CC(=O)OC1C(=O)C2C(CC=C3CC(O)CC(O)C32C)C2CCC(C(C)C3CC(C)C(C)(C)O3)C12C (configuration not stated) | -31.3% | -5.15% | -29.8% | -10.4% | -10.8% | -25.6%
38 | CC(C)(C)OC(=O)N(CCCCN(CCCNC(=O)C(F)(F)F)C(=O)OC(C)(C)C)CCCNC(=O)C(F)(F)F | -14.9% | 4.75% | -14.3% | 3.15% | 4.6% | -32%
39 | CSC1=C(c2ccc(Cl)cc2)SC(N2CCCCC2)N1c1ccc([N+](=O)[O-])cc1 (configuration not stated) | 0.55% | -0.05% | 1.7% | 5.2% | 5.4% | 4.9%
40 | NC1CCCCC1NCCNC1CCCCC1N (configuration not stated) | -3.15% | 9.35% | 16.4% | -12.9% | 42.4% | 10.8%
41 | CC1=C(C(=O)CC(=O)C(=O)Nc2cccc(Cl)c2C)Sc2ccccc2N1 | -18.8% | -8.1% | -31.4% | 19.1% | -13.6% | -10.6%
42 | O=c1c(Cl)c(Cl)cnn1CCc1ccncc1 | 2.2% | -4.05% | -19.6% | 11.4% | -7.3% | -2.65%

Reference: PubChem BioAssay (NCI)
